Compound activity deposited in PubChem BioAssay by several laboratories.
Shown are actives, neighbours in structure and some others; about 6.6% of the full set was active somewhere.
Autofluor counter – counter-screen for toxin protease inhibitors: compound fluorescence | compound autofluorescence counterscreen, microsphere flow cytometry; stronger effect = higher value | fluorescence intensity (no concentration beside the values) | actives 3.1% (n = 360,000) | AID 624483; in the data active = fluorescence intensity above about 16000; inconclusive = no clear call, values can overlap the other calls
GDH-TPI counter – counter-screen for M. tuberculosis FBA inhibitors: GDH-TPI coupled enzymes | GDH-TPI coupled enzyme counterscreen, NADH absorbance | actives 1.2% (n = 360,000) | inhibition, % at 4.8 µM; in the data active = inhibition above about 30%
FBA Mtb inh – Mtb fructose-bisphosphate aldolase inhibition. P9WQA3. purified M. tuberculosis FBA, fluorescence read-out. inhibition, % at 1 µM. actives 2.3% (n = 360,000); in the data active = inhibition above about 27%
BoNT-A LC inh2 – BoNT A light chain protease inhibition; actives 0.17% (n = 360,000); multiplex microsphere protease substrate cleavage, flow cytometry; inhibition, % at 10 µM
Anthrax LF prot – inhibitors of Bacillus anthracis lethal factor protease | P15917 | inhibition, % at 10 µM | actives 0.12% (n = 360,000) | multiplex microsphere protease cleavage assay, LF
Target sequence (P15917 whole entry, looked up): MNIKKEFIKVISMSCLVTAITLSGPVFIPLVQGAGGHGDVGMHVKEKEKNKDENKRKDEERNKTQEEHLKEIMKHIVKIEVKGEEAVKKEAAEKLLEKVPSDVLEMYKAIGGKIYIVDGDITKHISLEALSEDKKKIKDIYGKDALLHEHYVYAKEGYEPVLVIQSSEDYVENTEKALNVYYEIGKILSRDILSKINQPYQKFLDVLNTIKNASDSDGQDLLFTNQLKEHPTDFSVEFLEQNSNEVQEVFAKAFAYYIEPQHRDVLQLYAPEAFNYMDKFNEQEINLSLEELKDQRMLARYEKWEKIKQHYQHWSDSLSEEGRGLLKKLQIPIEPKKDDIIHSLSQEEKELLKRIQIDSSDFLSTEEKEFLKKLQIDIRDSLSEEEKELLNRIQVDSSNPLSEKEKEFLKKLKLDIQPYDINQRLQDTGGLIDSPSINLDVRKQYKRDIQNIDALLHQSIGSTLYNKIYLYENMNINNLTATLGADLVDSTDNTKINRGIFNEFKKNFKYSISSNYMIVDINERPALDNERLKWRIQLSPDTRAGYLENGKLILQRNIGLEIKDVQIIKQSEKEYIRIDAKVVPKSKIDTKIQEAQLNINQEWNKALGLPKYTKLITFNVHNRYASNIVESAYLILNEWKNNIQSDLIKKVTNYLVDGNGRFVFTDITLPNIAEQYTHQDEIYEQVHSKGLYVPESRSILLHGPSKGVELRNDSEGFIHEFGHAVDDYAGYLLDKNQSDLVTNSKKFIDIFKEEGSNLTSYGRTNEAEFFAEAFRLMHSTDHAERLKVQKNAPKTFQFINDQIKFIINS
BoNT F protease – inhibitors of Botulinum neurotoxin F light chain protease; Multiplex microsphere protease cleavage assay, flow cytometry; inhibition, % at 10 µM; actives 0.22% (n = 360,000); in the data active = inhibition above about 35%, passing the limit was not always enough; inconclusive = no clear call, values can overlap the other calls
Numbers stand for hits; – = inactive; ? = inconclusive; · = no result given; + = active, no number. Cut-off read from the data, not from the text of the source, unless noted: active = inhibition above about 30%; inconclusive = no clear call, values can overlap the other calls; inactive = below that.

SMILES | Autofluor counter | GDH-TPI counter | FBA Mtb inh | BoNT-A LC inh2 | Anthrax LF prot | BoNT F protease
CCOC(=O)Cn1nnnc1CN(Cc1cccs1)Cc1cc2cc(C)cc(C)c2[nH]c1=O | 23938 | – | – | – | – | –
CCOCCn1ccc2c(OCC(=O)NCc3ccccc3)cccc2c1=O | ? | – | – | – | – | –
O=C(COc1ccccc1F)NCC(c1ccco1)N1CCCC1 (configuration not stated) | – | – | – | – | – | –
Cc1ccc(NC(=O)CCC(=O)NNC(=O)Nc2cccc(Cl)c2)c(C)c1 | – | – | – | – | – | –
O=C(N/N=C/c1ccc(Br)o1)/C(=C/c1ccc([N+](=O)[O-])cc1)NC(=O)c1ccccc1 | – | 46.5 | – | – | – | –
CC1CCCN(Cc2c(O)ccc3c(=O)c(-c4ccc(Cl)cc4)coc23)C1 (configuration not stated) | – | – | – | – | – | –
CC(/C=N/NC(=O)c1cccnc1)=C\c1ccccc1 | – | – | – | – | – | –
Cc1cccc2cc(C(c3nnnn3Cc3ccccc3)N3CCN(C)CC3)c(=O)[nH]c12 (configuration not stated) | 19831 | – | – | – | – | –
COC(=O)CN(C)C(=O)c1ccc(OC2CCN(S(=O)(=O)N(C)C)CC2)cc1 | – | – | – | – | – | –
CCc1nn(CC(=O)NCCCN2CCOCC2)c(=O)c2cc3c(OC)cccc3n12 | – | – | 112 | – | – | –
CC(=O)Oc1ccccc1Cn1c(C)c(C(=O)NCCC#N)sc1=O | – | – | – | – | – | –
Cc1ccc(-c2nc3sc4c(N)ncnc4c3c3c2CCCC3)cc1 | 22379 | – | – | – | – | –
C(=N\Nc1nc(-c2ccccc2)cs1)/c1ccco1 | – | – | – | – | – | –
COc1cc(NS(=O)(=O)c2ccc(N/C=C(\C=O)c3nc4ccccc4o3)cc2)nc(OC)n1 | – | – | – | – | – | –
C=CCc1cccc2cc(C(=O)Nc3ccc(S(=O)(=O)Nc4nnc(CC)s4)cc3)c(=O)oc12 | – | – | – | – | – | –
Nc1nc(SCCN2C(=O)c3ccccc3C2=O)n[nH]1 | 18492 | – | – | ? | – | –
O=C(CN1CCNC(=O)C1)NCCc1ccc(Cl)cc1Cl | – | – | – | – | – | –
CC1CN(CCCOc2ccccc2[N+](=O)[O-])CC(C)O1 (configuration not stated) | 23581 | – | – | – | – | –
CC(=NNC(=S)N1CCN(C2CCCCCC2)CC1)c1ccccn1 | – | – | – | 82 | 92 | 74
CCCc1cc(NCCCO)n2c(nc3ccccc32)c1C#N | – | – | + | – | – | –
Cc1ccc(C(=O)OCC(=O)Nc2cc(F)ccc2F)cc1NC(=O)c1ccco1 | – | – | – | – | – | –
COc1ccc(Cl)cc1NC(=O)CCn1cnc2ccccc2c1=O | – | – | 49.3 | – | – | –
O=C(COC(=O)Cc1c(Cl)cccc1Cl)Nc1ccc(OC(F)(F)F)cc1 | – | – | – | – | – | –
CCN1C(=O)/C(=C\N(C)C)NC1=S | – | 33.6 | – | – | – | –
Cc1ccccc1NS(=O)(=O)c1ccc(C(=O)N2CCN(S(=O)(=O)c3ccccc3)CC2)cc1 | · | – | – | · | · | ·
SMILES | Autofluor counter | GDH-TPI counter | FBA Mtb inh | BoNT-A LC inh2 | Anthrax LF prot | BoNT F protease
CN(C)c1ccc(/C=N/NC(=O)CSc2ccccn2)cc1 | – | 60 | – | – | – | ?
CN(C)C(=O)c1cn(-c2ccccc2)nc1-c1cc2ccccc2o1 | – | – | – | – | – | –
Cc1ccc(S(=O)(=O)N2CCOCC2)cc1NC(=O)COC(=O)CCc1c[nH]c2ccccc12 | – | – | – | – | – | –
COc1ccccc1C(=O)Nc1nc(-c2ccc(S(=O)(=O)N3CCOCC3)cc2)cs1 | – | – | – | – | – | –
O=c1c(-c2ccc(Br)cc2)coc2c(CN3CCOCC3)c(O)ccc12 | – | – | – | – | – | –
CCOc1ccc(OCC(=O)N2CCC3(CC2)CC(=O)c2ccccc2O3)cc1 | – | – | – | – | – | –
COc1cc(NC(=O)CSCc2ccccc2)c(C(=O)O)cc1OC | – | – | – | – | – | –
Cc1cc(C)n2nc(C(=O)Nc3ccc4c(c3)OCO4)cc2n1 | 22219 | – | – | – | – | –
COc1ccc(-c2nc3c(s2)CN(S(C)(=O)=O)CC3)cc1OC | – | – | 127 | – | – | –
O=C(O)CC(C(=O)Nc1ccc(Cl)c(Cl)c1)C1CCCO1 (configuration not stated) | – | – | – | – | – | –
CCC(Oc1ccc(Br)cc1Cl)C(=O)Nc1nnc(C2CC2)s1 (configuration not stated) | – | – | – | – | – | –
Cc1ccc(CN2CC(C(=O)N3CCN(c4ccccc4Cl)CC3)CC2=O)cc1 (configuration not stated) | – | – | – | – | – | –
Cc1ccc(S(=O)(=O)N2CCCC2C(=O)Nc2nc3ccccc3s2)cc1 (configuration not stated) | 20751 | – | – | – | – | –
COc1cccc2c1cc1c(=O)n(CC(=O)N3CCCCCC3)nc(C)n12 | – | – | + | – | – | –
Cc1cc(C(=O)NCCC2=CCCCC2)c(C)o1 | 16581 | – | – | – | – | –
CN(C(=O)CCN1C(=O)/C(=C/c2ccccc2)SC1=S)C1CCS(=O)(=O)C1 (configuration not stated) | – | – | – | – | – | –
CCCCn1c(CCC(=O)O)nc2cc(S(=O)(=O)N(CC)CC)ccc21 | – | – | – | – | – | –
Cc1cc(NC(=O)Nc2ccccc2[N+](=O)[O-])n(C)n1 | – | – | – | – | – | –
COC(=O)c1c(C)n(Cc2ccco2)c2ccc(O)cc12 | 24915 | – | – | – | – | –
COC(=O)C1=CN(C)C=C(C(=O)OC)C1c1ccccc1Cl | – | – | 199 | – | – | –
O=C(c1cnn2c(C(F)(F)F)cc(-c3ccc4c(c3)OCO4)nc12)N1CCCC1 | 21315 | – | – | ? | – | –
Cc1ccc(S(=O)(=O)NCc2ccc(C(=O)N3CCN(c4ccc([N+](=O)[O-])cc4)CC3)cc2)cc1 | – | – | – | – | – | –
Cc1cccc(Nc2ncc3c(n2)CC(c2ccco2)CC3=O)c1 (configuration not stated) | – | – | – | – | – | –
CN(C)C(=O)COc1ccc2cc(-c3ccccc3)c(=O)oc2c1 | – | 53 | + | – | – | –
O=C1CCc2cc(S(=O)(=O)NC(Cc3ccccc3)C(=O)N3CCN(c4ccccn4)CC3)ccc2N1 (configuration not stated) | – | – | – | – | – | –
